The text below walks through data of PubChem BioAssay AID493012 (Sanford-Burnham Center for Chemical Genomics, 2011).

Hit rate of the full screen: of about 330,000 compounds, about 930 (0.28%) were called active.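 How the source made its calls: active means inhibition of at least 40% at 20 µM, with no more than 30% in the related APOBEC3A deaminase screen; inactive means the rest.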 This excerpt belongs to a sample that is enriched for actives.

DNA dC->dU-editing enzyme APOBEC-3G (Homo sapiens), sequence (Q9HC16 whole entry, looked up): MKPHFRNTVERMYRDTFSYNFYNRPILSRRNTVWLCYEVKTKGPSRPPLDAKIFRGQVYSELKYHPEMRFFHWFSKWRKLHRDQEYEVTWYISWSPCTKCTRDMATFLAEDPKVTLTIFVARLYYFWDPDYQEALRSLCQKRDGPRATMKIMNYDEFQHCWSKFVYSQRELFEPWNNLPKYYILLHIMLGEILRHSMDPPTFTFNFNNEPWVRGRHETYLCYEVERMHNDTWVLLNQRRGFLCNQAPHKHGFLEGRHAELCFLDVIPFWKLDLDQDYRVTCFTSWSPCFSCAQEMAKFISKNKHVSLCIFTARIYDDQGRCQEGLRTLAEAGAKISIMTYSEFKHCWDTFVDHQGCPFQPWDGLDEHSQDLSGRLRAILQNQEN

The assay addresses DNA dC->dU-editing enzyme APOBEC-3G (Homo sapiens) (UniProt Q9HC16). The assay can be described thus: APOBEC3G DNA deaminase inhibitors, primary screen, biochemical, fluorescence, single-stranded DNA substrate, uHTS (AID 493012).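 Further: plate controls were DMSO wells with A3G for no effect and wells lacking A3G enzyme for full effect.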 The following applies: recombinant A3G, ssDNA deamination FAM/TAMRA fluorescence; at 20 µM; stronger effect = higher value.
In the case of `CCC(C)(C)NC(=O)c1cc([N+](=O)[O-])ccc1N1CCCCC1`, the inhibition was -0.515% (inactive).
For the compound `CCC1Sc2ccc(S(=O)(=O)CCC(=O)NCc3cccs3)cc2NC1=O` (configuration not stated), the inhibition was -2.6% (inactive).
`CC1=C/C(=N\OS(=O)(=O)c2ccccc2)C=CC1=O`: the inhibition is 71.9% (active).
To `CCn1c(CNS(=O)(=O)c2ccc(Cl)cc2)n[nH]c1=S` belongs 30.3% (inactive).
On to `S=c1[nH]nc(-c2ccco2)n1/N=C/c1ccc(Br)s1`, for which the inhibition is 17% (inactive).
Consider `COCCN1C(=O)C(=O)/C(=C(/O)c2ccc(S(=O)(=O)N3CCOCC3)cc2)C1c1ccc(OC)c(OC)c1` (configuration not stated), for which the inhibition is -5.33% (inactive).
As for `CCn1c(CSCc2c(Cl)cccc2Cl)n[nH]c1=S`, the inhibition was 11.9% (inactive).
Turning to `CC1(C)CC(=O)C2=C(C1)N=C1SCCC(=O)N1C2c1ccc(C(F)(F)F)cc1` (configuration not stated), the inhibition was -0.591% (inactive).
On to `CC1c2nc3ccccc3n2C(CC(=O)NCCCN2CCOCC2)C(=O)N1Cc1ccccc1` (configuration not stated), for which the inhibition is -9.69% (inactive).
In the case of `CC(C)C1Nc2c(C(=O)O)cccc2C(Nc2ccccc2C(=O)O)C1(C)C` (configuration not stated), the inhibition was 3.35% (inactive).
To `Cc1nc2scc(-c3cccs3)c2c(=O)n1N` belongs 42.5% (active); to `COc1cccc(NC(=O)c2nn(C34CC5CC(CC(C5)C3)C4)cc2[N+](=O)[O-])c1`, 0.433% (inactive); to `CCOc1ccc(CCNC(=O)COC(=O)c2c(OC)cccc2OC)cc1OCC`, -6.63% (inactive).
To `CCn1cc(C(=O)N2CC(C)CC(C)C2)c(=O)c2cc(S(=O)(=O)N3CCCC3)ccc21` (configuration not stated) belongs -1.06% (inactive); to `COc1ccc(OC)c(-n2c(-c3ccn[nH]3)n[nH]c2=S)c1`, 6.84% (inactive).
In the case of `Cc1ccnc(-n2sc3ccccc3c2=O)n1`, the inhibition is 87% (active).
For the compound `CCCn1c(O)c(CN2CCCC(C)C2)c(C)c(C#N)c1=O` (configuration not stated), the inhibition was -4.49% (inactive).
With `S=c1[nH]nc(-c2ccc(Cl)cc2)n1CC1CCCO1` (configuration not stated), the inhibition is 43.8% (active).
Take `C=C(C)C(=O)Nc1cccc(C2=NOC3(C2)C[C@H](C(N)=O)N(C(=O)C(c2ccccc2)c2ccccc2)C3)c1` (some centres not stated): the inhibition is 53.1% (active).
Regarding `CCOC(=O)c1ccc(Nc2cc3ccccc3c(=O)[nH]2)cc1`, the inhibition was -6.08% (inactive).
For `S=c1[nH]cc(-c2ccc(Cl)cc2)n1-c1ccccc1`, the inhibition was -4.18% (inactive).
As to `COc1ccc(C2=NO[C@@H]3C(=O)N(Cc4ccccc4)C(=O)[C@H]23)cc1OC`, the inhibition is -9.52% (inactive).
In the case of `FC(F)(F)C1CCCN(c2nsc3ccccc23)C1` (configuration not stated), the inhibition is 72.5% (active).
Take `COc1cccc(NCCC(=O)c2cccc([N+](=O)[O-])c2)c1`: the inhibition was 1.63% (inactive).
For the compound `CCC(CC)c1nnc(NC(=O)C2CCN(C(=O)c3ccco3)CC2)s1`, the inhibition was 43.5% (active).
For `Cc1cccc(NC(=O)C2CCCN(C(=O)Nc3ccc(F)cc3)C2)c1C` (configuration not stated), the inhibition is -9.22% (inactive).
To `O=[N+]([O-])c1ccccc1/C=N/n1c(COc2ccccc2)n[nH]c1=S` belongs 34.8% (inactive); to `Cc1ccc(NC(=O)C2CCN(S(=O)(=O)c3ccc4c(c3)NC(=O)CO4)CC2)cc1C`, -9.26% (inactive).
Consider `Cn1c2ccccc2c(=O)c2c(=O)n(Cc3ccco3)c(COc3ccccc3)nc21`, for which the inhibition is 52.8% (active).
In the case of `Cc1noc(C)c1CSc1nc2cc(S(=O)(=O)N3CCOCC3)ccc2o1`, the inhibition was 45.8% (active).
The value for `CCCCCCCCn1c2c(c(=N)c3c1CCC3)CCCC2` was -6.25% (inactive); that for `N#Cc1ccccc1-n1c(N)c(C(=O)N2CCCC2)sc1=S` was 25.4% (inactive); that for `COCCN1C(=O)C(=O)/C(=C(/O)c2ccc(S(=O)(=O)N3CCOCC3)cc2)C1c1ccc(O)c(OC)c1` (configuration not stated) was -1.29% (inactive).
Take `Nc1c(NCCc2ccccc2)c2ccccc2oc1=O`: the inhibition is -2.86% (inactive).
`COc1ccc(OCc2nnc3n2N=C(c2ccccc2)C(CC(=O)O)S3)cc1` (configuration not stated): the inhibition was 65.2% (active).
Regarding `S=c1[nH]nc(NCCc2ccccc2)s1`, the inhibition was 43.1% (active).
Regarding `COc1cc(/C=C/C(=O)OCC(=O)N2CCOCC2)ccc1OCC#N`, the inhibition is -3.2% (inactive).
For the compound `COc1ccc(CNC(=O)C(=O)N2CCC3(CC2)OCCN3S(=O)(=O)c2ccc(C)cc2)cc1`, the inhibition was -5.73% (inactive).
To `COc1ccc(NC(=O)c2sc(N3CCOCC3)nc2-c2ccccc2)c(OC)c1` belongs -6.69% (inactive).
As to `S=c1[nH]nc(-c2cccs2)n1/N=C/c1cn(-c2ccccc2)nc1-c1ccc(Cl)cc1`, the inhibition was -2.77% (inactive).
The value for `COC(=O)c1cccc(N2C(=O)C3C4C=CC(CC4)C3C2=O)c1` (configuration not stated) was -6.25% (inactive).
Turning to `COc1ccc(/C=N/n2nnnc2N)cc1OC`, the inhibition was -3.77% (inactive).
Take `COC(=O)COc1ccc(C2NC(=O)NC(C)=C2C(=O)NCc2ccccc2)cc1OC` (configuration not stated): the inhibition was -1.01% (inactive).
To `COc1ccc(C)cc1NC(=O)CCS(=O)(=O)c1cccc2nonc12` belongs -1.32% (inactive); to `CC(=O)N(C1=C(Cl)C(=O)c2ccccc2C1=O)c1ccc(C(=O)O)cc1`, 89.2% (active).
As to `CCC(C)NC(=O)C1c2ccccc2Oc2ccccc21` (configuration not stated), the inhibition was -4.18% (inactive).
`O=C(Cc1ccccc1)NNC1CC(=O)N(c2ccc(Br)cc2)C1=O` (configuration not stated): the inhibition was 4.82% (inactive).
With `COc1ccc(N2C(=O)CC(SC(C)C)C2=O)cc1` (configuration not stated), the inhibition is -8.49% (inactive).
On to `CC(C)NC(=O)NNc1c(Cl)cncc1Cl`, for which the inhibition was -7.21% (inactive).
For the compound `O=C(Nc1ccc(-c2ccc3nncn3n2)cc1)C1CCCCC1`, the inhibition was -1.63% (inactive).
The value for `CCc1ccc2nc3sc(C(=O)Nc4nnc(CC)s4)c(N)c3cc2c1` was -0.825% (inactive).
Regarding `Cc1ccc(CN2CCN(/N=C/c3ccco3)CC2)c(C)c1`, the inhibition is -10.3% (inactive).
With `O=C(CN1CCN(C2CCS(=O)(=O)C2)CC1)N1N=C(c2ccc(Cl)cc2)CC1c1ccco1` (configuration not stated), the inhibition was -3.9% (inactive).
Take `COc1ccccc1-n1c(-c2cc(-c3ccco3)[nH]n2)n[nH]c1=S`: the inhibition was 66.2% (active).
Regarding `Cn1cccc1C(=O)NC(=O)COC(=O)Cc1coc2ccc3ccccc3c12`, the inhibition was -8.11% (inactive).
As for `COc1ccc(-c2nc(SCC(=O)N3CCCC3)n[nH]2)cc1`, the inhibition is -17.7% (inactive).
On to `O=C(CSc1nccc(=O)[nH]1)Nc1ccc(N2CCOCC2)c(Cl)c1`, for which the inhibition was 1.54% (inactive).
In the case of `COc1cccc(NC(=O)CN(C)C(=O)CSCc2nc3scc(-c4cccs4)c3c(=O)[nH]2)c1`, the inhibition is -7.77% (inactive).
The value for `COC(=O)c1ccc2c(=O)n(CCN3CCOCC3)c(SCC(=O)Nc3cccc(OC)c3)nc2c1` was -3.78% (inactive); that for `Cc1cccc(NC(=O)c2ccc(S(=O)(=O)N(C)CC3CCCO3)cc2)c1C` (configuration not stated) was 1.74% (inactive); that for `S=c1[nH]nc(-c2cccs2)n1/N=C/c1cccs1` was 27.3% (inactive).
On to `CCn1cc(C(=O)NCC(=O)NC(C)(C)CO)c(=O)c2cc3c(cc21)OCO3`, for which the inhibition was 5.44% (inactive).
As for `COc1cccc(NC(=O)N2CCCC2C(=O)NC2CCCCC2)c1` (configuration not stated), the inhibition is -7.25% (inactive).
On to `COc1ccc(C2(C)ON(c3ccccc3C(F)(F)F)C2=O)cc1` (configuration not stated), for which the inhibition is -6.81% (inactive).
The value for `Cc1ccc(NC(=O)c2sc3nc(N)c(C#N)cc3c2N)cc1` was 53.5% (active); that for `CCOC(=O)C(C)Sc1nnc(CSc2nc3nc(C)cc(C)n3n2)o1` (configuration not stated) was -3.96% (inactive); that for `CCc1nnc(NC(=O)C2CCN(C(=O)c3ccccc3C)CC2)s1` was -4.15% (inactive).
For `COc1ccc(OC)c(NC(=O)c2sc3nc(C)cc(C)c3c2N)c1`, the inhibition is -11% (inactive).
With `CC(C)NC(=O)c1ccc(Sc2ccccc2)c([N+](=O)[O-])c1`, the inhibition was -2.3% (inactive).
With `O=c1[nH]c(=S)[nH]c2[nH]c(=S)[nH]c12`, the inhibition is 93.2% (inactive).
The value for `COC(=O)c1cccc(-n2[nH]nnc2=S)c1` was 59% (active).
As for `COc1cccc(OCc2nnc3n2N=C(c2ccccc2)C(CC(=O)O)S3)c1` (configuration not stated), the inhibition is -9.67% (inactive).
Turning to `S=c1[nH]ccn1-c1ccc(Cl)cc1`, the inhibition was 69.9% (active).
As to `O=C(COC(=O)c1ncc(Cl)c(Cl)c1Cl)NC1CCS(=O)(=O)C1` (configuration not stated), the inhibition was -7.97% (inactive).
As for `CCN(CC)S(=O)(=O)c1cccc(-c2n[nH]c(=S)n2/N=C/c2ccc(C(=O)OC)cc2)c1`, the inhibition is -5.7% (inactive).
In the case of `COCc1c(N)c(C)nc(Cl)c1C#N`, the inhibition is 66.3% (active).
On to `CC(=O)N1C(=O)/C(=C2\SC(=S)N(NC(=O)c3ccc(O)cc3)C2=O)c2ccccc21`, for which the inhibition is 1.88% (inactive).
With `COC(=O)c1c(C)c(C)nc(N)c1C#N`, the inhibition was -1.41% (inactive).
For `CCN(CC)C(=O)CSC(Nc1cccc(F)c1)=C(C#N)C#N`, the inhibition is -2.9% (inactive).
Turning to `CNC(=O)c1sc(Nc2ccc(OCc3ccccc3)cc2)nc1C`, the inhibition was -1.98% (inactive).
For `CCCCCC(O)c1cccc(OCc2ccc3ccccc3n2)c1` (configuration not stated), the inhibition was -6.99% (inactive).
`CCCNC(=S)N1CCC(NC(=O)C23CC4CC(CC(C4)C2)C3)CC1`: the inhibition was -5.11% (inactive).
Turning to `Cn1c(N)cc(-c2ccc(F)cc2)c(C#N)c1=O`, the inhibition was -8.38% (inactive).
The value for `N#CCC(=O)Nc1ccc(C(=O)OCC(=O)Nc2sc3c(c2C#N)CCCC3)cc1` was -9.04% (inactive); that for `CCC(=O)Nc1ccc(C(=O)Nc2cc(C)on2)cc1` was 2.01% (inactive); that for `CCNC(=O)CC1C(=O)N(c2ccc(F)cc2)C(=O)N1CCc1sccc1C` (configuration not stated) was -6.98% (inactive).
With `COc1ccc(CNC(=O)C2CCN(C(=O)c3ccco3)CC2)cc1`, the inhibition is -11.5% (inactive).
To `O=c1[nH]c(CN2CCN(S(=O)(=O)c3ccc4c(c3)OCCO4)CC2)nc2sc3c(c12)CCCC3` belongs -9.39% (inactive); to `CCCCn1c(N)c(N(CCOC)C(=O)c2sc3ccccc3c2Cl)c(=O)[nH]c1=O`, -7.98% (inactive).
Turning to `CSCCC(NS(=O)(=O)c1ccc(C)cc1)C(=O)NCCc1c[nH]c2ccccc12` (configuration not stated), the inhibition is -1.39% (inactive).
As for `CNS(=O)(=O)c1ccc(NC(=O)Nc2ccc3c(c2)OCO3)cc1`, the inhibition was -9.95% (inactive).
Regarding `O=C(CCn1c(=O)oc2ccccc21)Nc1ccon1`, the inhibition was -6.36% (inactive).
